# Measurements published in PubChem BioAssay (Tox21).
# Several values for one entry are separate records, joined by “and”; a condition that tells them apart may be missing. Equal entries are not always repeated. Records with an inconclusive call do not appear. Entries that show only a call come without a potency. Values without a mark were called inactive. Activity calls are given as the source filed them. Calls follow the shape of the dose curve; as a rule, active = well fitted cell-killing curve with a large enough effect in the repeat runs; inconclusive = weak or mixed curves, or effect the other way; inactive = flat fitted curve, though single readings scatter.
# What was measured:
# [1] = cAMP Responsive Elements (CRE) small molecule antagonists, cell-based qHTS assay: qHTS cell viability counter screen (AID 2060913); also: nearly all actives have a fitted effect of over 40% in size
# In short: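 CRE-bla HEK293T cells (2,000/well, 18 h) given compound plus NKH477 0.25 uM final for 3 h at 37C; viability counter-screen by CellTiter-Glo luminescence in same wells after 30 min.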
# [2] = cAMP Responsive Elements (CRE) small molecule agonists, cell-based qHTS assay: qHTS cell viability counter screen (AID 2060914);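 also: viability read after 3 h of compound exposure; nearly all actives have a fitted effect of over 50% in size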
# In short: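 HEK 293T CRE-bla; DMEM + 10% dialyzed FBS, 25 mM HEPES; 18 h pre-incubation; compound 3 h, 37 °C/5% CO2; CellTiter-Glo added after reporter read; luminescence after 30 min RT.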
# Potency is read from the fitted curve at half-maximal effect.
Compound,Potency [1],Potency [2],"viability change, negative = cytotoxic [1]","activity change, negative = cytotoxicity [2]"
Cc1ccc(Cl)cc1N,inactive,inactive,–,–
COc1ccc(S(=O)(=O)N2c3ccc(Cl)cc3[C@@](O)(c3ccccc3Cl)[C@H]2C(=O)N2CCC[C@@H]2C(N)=O)cc1OC,inactive,inactive,–,–
C=CC(=O)OCCCCCCCC(C)C,inactive,inactive,–,–
CO[Si](C)(C)OC,inactive,inactive,–,–
CN1CCCN=C1COC(=O)C(O)(c1ccccc1)C1CCCCC1 (stereo not drawn),inactive,inactive,–,–
CCCCCCCCOC(=O)c1ccc(O)cc1,inactive,inactive,–,–
CN(C)CCOCCO,inactive,inactive,–,–
O=C(O)CN(CCN(CC(=O)O)CC(=O)O)CC(=O)O,–,–,3.3% [at 3.27 µM],-20.1% [at 3.27 µM]
CC1=NN(c2ccc(S(=O)(=O)O)cc2)C(=O)C1,inactive,inactive,–,–
O=C(OCC1CO1)C1CCCCC1C(=O)OCC1CO1 (stereo not drawn),inactive,inactive,–,–
C=C(C)CCCC,inactive,inactive,–,–
CCO[Si](OCC)(OCC)c1ccccc1,inactive,inactive,–,–
CC(C)CCCCCCc1ccc(OCCOCCO)cc1,inactive,inactive,–,–
CC(C)=O,inactive,25 µM (active),–,–
CC(=O)CC(=O)Nc1ccccc1C,inactive,inactive,–,–
C[C@@H]1O[C@@H](O[C@@H]2[C@@H](O)[C@H](OCCc3ccc(O)c(O)c3)O[C@H](CO[C@@H]3O[C@H](CO)[C@@H](O)[C@H](O)[C@H]3O)[C@H]2OC(=O)/C=C/c2ccc(O)c(O)c2)[C@H](O)[C@H](O)[C@H]1O,inactive,inactive,–,–
Cc1ccccc1C(N)=O,inactive,inactive,–,–
CCCCCCC(O)CCCCCCCCCCC(=O)O (stereo not drawn),inactive,inactive,–,–
CC(C)=CCC/C(C)=C/C=O,inactive,inactive,–,–
Cc1cc(C)c(C)c(O)c1,inactive,inactive,–,–
c1ccc2c(c1)[nH]c1ccccc12,inactive,inactive,–,–
CCN1CCC[C@H]1CNC(=O)c1c(OC)ccc(Br)c1OC,inactive,inactive,–,–
CCCCCCCCNC,inactive,inactive,–,–
CC(=O)c1ccc(C(C)=O)cc1,inactive,inactive,–,–
CCCCCCn1c(=O)c2c(ncn2C)n(C)c1=O,inactive,inactive,–,–
CCNCCO,inactive,inactive,–,–

Compound,Potency [1],Potency [2],"viability change, negative = cytotoxic [1]","activity change, negative = cytotoxicity [2]"
NC[C@H]1O[C@H](O[C@H]2[C@H](O[C@@H]3O[C@H](CO)[C@@H](O)[C@H]3O)C(O)[C@H](N)C[C@@H]2N)[C@H](N)[C@@H](O)[C@@H]1O (stereo partly drawn),–,–,2.15% [at 8.39 µM],13.8% [at 8.39 µM]
SCCCCCCCCS,inactive,inactive,–,–
CCc1oc2ccccc2c1C(=O)c1cc(I)c(O)c(I)c1,inactive,inactive,–,–
CNc1ccc([N+](=O)[O-])cc1,inactive,inactive,–,–
COCCOc1cc2cc(C(=O)NC3CCN(C(C)C)CC3)n(CC(=O)Nc3ccc(Cl)cn3)c2cn1,inactive,inactive,–,–
CC(Cl)COP(=O)(OCC(C)Cl)OCC(C)Cl (stereo not drawn),inactive,inactive,–,–
O=NO,inactive,inactive,–,–
Cc1ccc(C(C)C)cc2c(C)ccc1-2,inactive,inactive,–,–
CCOC(=O)C1OC1c1ccccc1 (stereo not drawn),inactive,inactive,–,–
C1CCCNCC1,inactive,inactive,–,–
CCCCCC(C)N (stereo not drawn),inactive,inactive,–,–
O=C(NS(=O)(=O)/C=C/c1ccccc1)c1ccc(F)cc1Cl,inactive,inactive,–,–
CN(C)c1ccc(O)c2c1C[C@H]1C[C@H]3[C@H](N(C)C)C(=O)C(C(N)=O)=C(O)[C@@]3(O)C(=O)C1=C2O,inactive,inactive,–,–
CCC(=O)O[C@H]1[C@H](O[C@@H]2[C@@H](C)[C@H](O[C@H]3C[C@@](C)(OC)[C@@H](O)[C@H](C)O3)[C@@H](C)C(=O)O[C@H](CC)[C@@](C)(O)[C@H](O)[C@@H](C)C(=O)[C@H](C)C[C@@]2(C)O)O[C@H](C)C[C@@H]1N(C)C,inactive,inactive,–,–
COc1ccc(N)c(OC)c1,inactive,inactive,–,–
Nc1ccc(NCCO)c([N+](=O)[O-])c1,inactive,inactive,–,–
CN(C)C(=S)SC(=S)N(C)C,62.7 µM (active) and 3.2 µM (active),inactive,–,–
CCCCCCCCCCCCCCC(=O)NC(CO)CCCCCCCCCCCCCC (stereo not drawn),inactive,inactive,–,–
CCCC(=O)OC(C)(C)Cc1ccccc1,inactive,inactive,–,–
Cc1ccc2ccccc2n1,inactive,inactive,–,–
CCCCCCCCCCCCCCN(CCO)CCO,inactive,inactive,–,–
CN1CC(=O)N/C1=N/C(=O)Nc1cccc(Cl)c1,inactive,inactive,–,–
Cc1cn([C@H]2C=C[C@@H](CO)O2)c(=O)[nH]c1=O,inactive,inactive,–,–
OC[C@H]1O[C@@H]2O[C@H]3[C@H](O)[C@@H](O)[C@@H](O[C@H]4[C@H](O)[C@@H](O)[C@@H](O[C@H]5[C@H](O)[C@@H](O)[C@@H](O[C@H]6[C@H](O)[C@@H](O)[C@@H](O[C@H]7[C@H](O)[C@@H](O)[C@@H](O[C@H]8[C@H](O)[C@@H](O)[C@@H](O[C@H]1[C@H](O)[C@H]2O)O[C@@H]8CO)O[C@@H]7CO)O[C@@H]6CO)O[C@@H]5CO)O[C@@H]4CO)O[C@@H]3CO,inactive,inactive,–,–
O=c1[nH]c2ccccc2c(=O)n1CCCl,inactive,inactive,–,–
CC[C@@]1(O)C(=O)OCc2c1cc1n(c2=O)Cc2cc3c(CN(C)C)c(O)ccc3nc2-1,inactive,inactive,–,–

Compound,Potency [1],Potency [2],"viability change, negative = cytotoxic [1]","activity change, negative = cytotoxicity [2]"
C=CC(=O)O[C@H]1C[C@@H]2CC[C@@]1(C)C2(C)C,inactive,inactive,–,–
CC(C)CC(=O)C1C(=O)c2ccccc2C1=O,inactive,inactive,–,–
O=C(O)CCn1c2c(c3ccccc31)C[C@H](NS(=O)(=O)c1ccc(F)cc1)CC2,inactive,inactive,–,–
c1ccc2c(c1)-c1cccc3c1c-2cc1ccccc13,inactive,inactive,–,–
CCc1cccc(CC)c1,inactive,inactive,–,–
c1ccc(CN(Cc2ccccc2)Cc2ccccc2)cc1,inactive,inactive,–,–
CCN(CC)CCCC(C)Nc1ccnc2cc(Cl)ccc12 (stereo not drawn),–,–,4.94% [at 8.39 µM] and -2.8% [at 18.9 µM],-0.2% [at 8.39 µM] and -0.0045% [at 18.9 µM]
O=S(O)O,–,–,17.7% [at 18.9 µM],3.71% [at 18.9 µM]
CC1=C(C)S(=O)(=O)CCS1(=O)=O,inactive,inactive,–,–
Nc1ncnc2nc[nH]c12,inactive,inactive,–,–
CCCC1CCC(=O)O1 (stereo not drawn),inactive,inactive,–,–
CCOC(OCC)OCC,inactive,inactive,–,–
O=C1CC2(CCCC2)CC(=O)N1CCCCN1CCN(c2ncccn2)CC1,inactive,inactive,–,–
CN1CCc2cccc3c2[C@H]1Cc1ccc(O)c(O)c1-3,inactive,inactive,–,–
CN1C(C)(C)CCCC1(C)C,inactive,inactive,–,–
CC(=O)OCCC1CCCCC1,inactive,inactive,–,–
O=CN(CCO)CCO,inactive,inactive,–,–
CC(C)(C)c1cc(Cc2cc(C(C)(C)C)c(O)c(C(C)(C)C)c2)cc(C(C)(C)C)c1O,inactive,inactive,–,–
COc1ccc(C(C)=O)cc1,inactive,inactive,–,–
O=C(Nc1ccccc1SSc1ccccc1NC(=O)c1ccccc1)c1ccccc1,inactive,inactive,–,–
O=c1[nH]cnc2[nH]ncc12,inactive,inactive,–,–
Nc1cc(Cl)cc(S(=O)(=O)O)c1O,inactive,inactive,–,–
CN(C)CCOC(c1ccccc1)c1ccccc1,inactive,inactive,–,–
CN(N=O)C(=O)N[C@@H]1[C@@H](O)[C@H](O)[C@@H](CO)O[C@@H]1O,inactive,inactive,–,–
CC1=NN(c2ccc(C(=O)O)cc2)C(=O)C1,inactive,inactive,–,–
CCCCN=C(N)N=C(N)N,inactive,inactive,–,–

Compound,Potency [1],Potency [2],"viability change, negative = cytotoxic [1]","activity change, negative = cytotoxicity [2]"
CC1=CCC(C(C)C)=CC1,inactive,inactive,–,–
O=C(c1ccccc1)c1cccc(O)c1,inactive,inactive,–,–
NC(=O)c1ccc(N)cc1,inactive,inactive,–,–
N#CC1(N)CCCCC1,inactive,inactive,–,–
COc1ccc2c(c1)c(CC(=O)O)c(C)n2C(=O)c1ccc(Cl)cc1,inactive,inactive,–,–
O=S(=O)(O)c1cccc2ccccc12,inactive,inactive,–,–
N#C/C(=C1\SCC(c2ccccc2Cl)S1)n1ccnc1 (stereo not drawn),inactive,inactive,–,–
CCC(C(=O)OCCN1CCOC(c2ccccc2)C1C)c1ccccc1 (stereo not drawn),inactive,inactive,–,–
CCC(=O)OCc1ccc(OC)cc1,inactive,inactive,–,–
CCCCCCC(C)O (stereo not drawn),inactive,inactive,–,–
OC(CN1CCC(Cc2ccc(F)cc2)CC1)c1ccc(Cl)cc1 (stereo not drawn),inactive,inactive,–,–
O=[N+]([O-])c1cc(C(F)(F)F)ccc1Cl,inactive,inactive,–,–
CC(C)NCC(O)COc1cccc2ccccc12 (stereo not drawn),inactive,inactive,–,–
COC(=O)Cc1cccc2ccccc12,inactive,inactive,–,–
OCCCS,inactive,inactive,–,–
CCCCOCC(C)O (stereo not drawn),inactive,inactive,–,–
O=C(O)c1cn(C2CC2)c2cc(Cl)c(F)cc2c1=O,inactive,inactive,–,–
NC(=O)Cn1c(=O)cc(CCN2CCN(c3nccc4sccc34)CC2)c2ccc(F)cc21,inactive,inactive,–,–
Nc1ncnc2c1ncn2[C@@H]1O[C@H](CO)[C@@H](O)[C@H]1O,inactive,inactive,–,–
COc1cc2c(cc1OC)-c1cc3ccc(OC)c(OC)c3c[n+]1CC2,inactive,inactive,–,–
COc1ccccc1N=Nc1c(S(=O)(=O)O)cc2cc(S(=O)(=O)O)cc(NC(C)=O)c2c1O,inactive,inactive,–,–
CCCCC1CCCCC(=O)O1 (stereo not drawn),inactive,inactive,–,–
CCCCCCCCCCCC(=O)OC,inactive,inactive,–,–
CN(C)c1ccc(C2(c3ccc(N(C)C)cc3)OC(=O)c3cc(N(C)C)ccc32)cc1,inactive,inactive,–,–
Cc1nc2ccccc2c(=O)o1,inactive,inactive,–,–
CCN(CC)S(=O)(=O)c1ccc(C(=O)O)cc1,inactive,inactive,–,–
